{
  "source": "PubChem BioAssay (EPA / NIEHS)",
  "note": "Results filed as inconclusive are left out. Activity calls are given as the source filed them. The calls were made as follows: active = hit-call score of the fitted dose curve at least 0.9, where 1 is the maximum; inconclusive = response in the unintended direction; inactive = score below 0.9.",
  "data": [
    {"biological_target": "Peroxisome proliferator-activated receptor gamma (Homo sapiens) (UniProt P37231)", "sequence (P37231 whole entry, looked up, the tested form may be a part)": "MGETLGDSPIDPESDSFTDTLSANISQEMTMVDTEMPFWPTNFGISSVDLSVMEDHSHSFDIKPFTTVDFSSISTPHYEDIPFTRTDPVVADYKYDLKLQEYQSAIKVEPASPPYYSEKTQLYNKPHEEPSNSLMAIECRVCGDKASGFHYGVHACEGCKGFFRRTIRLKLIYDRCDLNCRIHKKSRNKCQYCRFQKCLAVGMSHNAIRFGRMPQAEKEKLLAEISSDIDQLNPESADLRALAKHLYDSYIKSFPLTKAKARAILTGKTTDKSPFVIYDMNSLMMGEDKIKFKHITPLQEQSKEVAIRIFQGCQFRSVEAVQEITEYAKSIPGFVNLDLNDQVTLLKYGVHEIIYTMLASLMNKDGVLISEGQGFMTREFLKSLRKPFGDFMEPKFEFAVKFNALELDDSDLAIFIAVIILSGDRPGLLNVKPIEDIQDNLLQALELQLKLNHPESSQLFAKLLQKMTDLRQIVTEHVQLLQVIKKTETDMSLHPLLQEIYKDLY", "test": "ATG_PPARg_TRANS: Attagene TRANS-FACTORIAL HepG2 Assay for human Peroxisome Proliferator-activated Receptor-gamma (PPARg) (AID 2283007)", "how_it_was_run": "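A TRANS-format multiplexed reporter assay measures activity of an exogenous chimeric NR-Gal4 protein in HepG2 cells. After 24 h of chemical exposure, reporter transcripts are amplified, fluorescently labelled and sized by capillary electrophoresis, with gain of signal scored against DMSO.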", "values": [
      {"smiles": "O=C1C(Cl)=C(Cl)C(=O)C(Cl)=C1Cl", "outcome": "inactive"},
      {"smiles": "COc1cc(OC)c(OC)cc1C=O", "outcome": "inactive"},
      {"smiles": "CC(C)c1ccc(O)cc1", "outcome": "inactive"},
      {"smiles": "CC(C)(c1cc(Cl)c(O)c(Cl)c1)c1cc(Cl)c(O)c(Cl)c1", "AC50": "3.75 µM (active)"},
      {"smiles": "O=C(NCNC(=O)NC1C(=O)NC(=O)N1CO)NC1C(=O)NC(=O)N1CO", "note": "(configuration not stated)", "outcome": "inactive"},
      {"smiles": "CC(C)CCCCCCCOP(=O)(Oc1ccccc1)Oc1ccccc1", "AC50": "7.95 µM (active)"},
      {"smiles": "C=CCN(CC=C)C(=O)C(Cl)Cl", "outcome": "inactive"},
      {"smiles": "CC[N+](=O)[O-]", "outcome": "inactive"},
      {"smiles": "CC(Cc1ccc(C(C)(C)C)cc1)CN1C[C@@H](C)O[C@@H](C)C1", "note": "(some centres not stated)", "AC50": "21.7 µM (active)"},
      {"smiles": "[Cl-].[Cl-].[Cl-].[Yb+3]", "outcome": "inactive"},
      {"smiles": "CCOC(=O)N(C)N=O", "outcome": "inactive"},
      {"smiles": "O=CNC(N1CCN(C(NC=O)C(Cl)(Cl)Cl)CC1)C(Cl)(Cl)Cl", "note": "(configuration not stated)", "outcome": "inactive"},
      {"smiles": "CC(C)(O)C#N", "outcome": "inactive"},
      {"smiles": "CC(C)C#N", "outcome": "inactive"},
      {"smiles": "S=c1[nH]c2ccccc2[nH]1", "outcome": "inactive"},
      {"smiles": "CCCCCc1cc(O)cc(O)c1", "AC50": "10.5 µM (active)"},
      {"smiles": "c1ccc(Nc2ccc3ccccc3c2)cc1", "AC50": "18 µM (active)"},
      {"smiles": "CSc1nc(N=[N+]=[N-])nc(NC(C)C)n1", "AC50": "15.4 µM (active)"},
      {"smiles": "CC=Cc1ccc2c(c1)OCO2", "outcome": "inactive"},
      {"smiles": "Cc1ccc(OP(=O)(Oc2ccc(C)cc2)Oc2ccc(C)cc2)cc1", "note": "(tested in a mixture with another compound)", "AC50": "1.85 µM (active)"},
      {"smiles": "ClC1=C(Cl)[C@]2(Cl)[C@@H]3[C@@H](Cl)[C@H](Cl)C[C@@H]3[C@@]1(Cl)C2(Cl)Cl", "outcome": "inactive"},
      {"smiles": "O=S(=O)(c1ccccc1)c1ccccc1", "outcome": "inactive"},
      {"smiles": "CCC(C)c1cc(C(C)(C)C)cc(-n2nc3ccccc3n2)c1O", "note": "(configuration not stated)", "outcome": "inactive"},
      {"smiles": "CC1(C)C(=O)NC(=O)NC1=O", "outcome": "inactive"},
      {"smiles": "CC(=O)/C=C/c1ccccc1", "AC50": "32.1 µM (active)"},
      {"smiles": "c1ccc(P(c2ccccc2)c2ccccc2)cc1", "outcome": "inactive"},
      {"smiles": "CCN(CC)C(=S)S", "AC50": "51.5 µM (active)"},
      {"smiles": "N#Cc1cccc(C#N)c1", "outcome": "inactive"},
      {"smiles": "O=C1Nc2ccc(Cl)cc2C(c2ccccc2)=NC1O", "note": "(configuration not stated)", "outcome": "inactive"},
      {"smiles": "N#CC(c1ccccc1)c1ccccc1", "AC50": "83.2 µM (active)"},
      {"smiles": "C[N+](C)=CCl", "outcome": "inactive"}
    ]},
    {"biological_target": "Nuclear receptor subfamily 1 group I member 2 (Homo sapiens) (UniProt O75469)", "sequence (O75469 whole entry, looked up, the tested form may be a part)": "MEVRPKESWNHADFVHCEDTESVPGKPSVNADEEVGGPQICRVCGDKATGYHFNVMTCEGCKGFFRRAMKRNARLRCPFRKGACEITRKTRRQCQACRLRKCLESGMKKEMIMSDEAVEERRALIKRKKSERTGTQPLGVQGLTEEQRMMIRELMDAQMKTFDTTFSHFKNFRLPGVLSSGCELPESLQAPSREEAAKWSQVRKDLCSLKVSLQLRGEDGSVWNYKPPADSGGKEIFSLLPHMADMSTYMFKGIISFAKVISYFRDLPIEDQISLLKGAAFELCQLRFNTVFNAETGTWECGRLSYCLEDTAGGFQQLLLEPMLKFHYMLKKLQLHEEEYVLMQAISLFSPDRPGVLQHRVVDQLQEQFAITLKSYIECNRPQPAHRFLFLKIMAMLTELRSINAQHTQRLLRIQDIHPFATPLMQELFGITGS", "test": "ATG_PXR_TRANS: Attagene TRANS-FACTORIAL HepG2 Assay for human Pregnane X Receptor (PXR) (AID 2283008)", "how_it_was_run": "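HepG2 cells transiently transfected with multiple reporter units, here a PXR-GAL4 chimera driving a GAL4-UAS reporter; 24 h compound exposure. Reporter mRNA measured by RT-PCR, FAM labelling and capillary electrophoresis; gain of signal fitted against DMSO baseline.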", "values": [
      {"smiles": "O=C1C(Cl)=C(Cl)C(=O)C(Cl)=C1Cl", "outcome": "inactive"},
      {"smiles": "CC1CCC(=O)O1", "note": "(configuration not stated)", "outcome": "inactive"},
      {"smiles": "COc1cc(OC)c(OC)cc1C=O", "outcome": "inactive"},
      {"smiles": "CC(C)c1ccc(O)cc1", "outcome": "inactive"},
      {"smiles": "CC(C)(c1cc(Cl)c(O)c(Cl)c1)c1cc(Cl)c(O)c(Cl)c1", "AC50": "1.87 µM (active)"},
      {"smiles": "O=C(NCNC(=O)NC1C(=O)NC(=O)N1CO)NC1C(=O)NC(=O)N1CO", "note": "(configuration not stated)", "outcome": "inactive"},
      {"smiles": "COCC(=O)N(c1c(C)cccc1C)N1CCOC1=O", "AC50": "27.4 µM (active)"},
      {"smiles": "CC(C)CCCCCCCOP(=O)(Oc1ccccc1)Oc1ccccc1", "AC50": "0.711 µM (active)"},
      {"smiles": "C=CCN(CC=C)C(=O)C(Cl)Cl", "outcome": "inactive"},
      {"smiles": "CC[N+](=O)[O-]", "outcome": "inactive"},
      {"smiles": "CC(Cc1ccc(C(C)(C)C)cc1)CN1C[C@@H](C)O[C@@H](C)C1", "note": "(some centres not stated)", "AC50": "4.52 µM (active)"},
      {"smiles": "[Cl-].[Cl-].[Cl-].[Yb+3]", "outcome": "inactive"},
      {"smiles": "O=CNC(N1CCN(C(NC=O)C(Cl)(Cl)Cl)CC1)C(Cl)(Cl)Cl", "note": "(configuration not stated)", "AC50": "6.57 µM (active)"},
      {"smiles": "CCC[N+](=O)[O-]", "outcome": "inactive"},
      {"smiles": "CC(C)(O)C#N", "outcome": "inactive"},
      {"smiles": "S=c1[nH]c2ccccc2[nH]1", "outcome": "inactive"},
      {"smiles": "CCCCCc1cc(O)cc(O)c1", "AC50": "11.1 µM (active)"},
      {"smiles": "c1ccc(Nc2ccc3ccccc3c2)cc1", "AC50": "7.59 µM (active)"},
      {"smiles": "CSc1nc(N=[N+]=[N-])nc(NC(C)C)n1", "AC50": "14 µM (active)"},
      {"smiles": "CC=Cc1ccc2c(c1)OCO2", "outcome": "inactive"},
      {"smiles": "Cc1ccc(OP(=O)(Oc2ccc(C)cc2)Oc2ccc(C)cc2)cc1", "note": "(tested in a mixture with another compound)", "AC50": "0.596 µM (active)"},
      {"smiles": "O=S(=O)(c1ccccc1)c1ccccc1", "AC50": "10.3 µM (active)"},
      {"smiles": "CCC(C)c1cc(C(C)(C)C)cc(-n2nc3ccccc3n2)c1O", "note": "(configuration not stated)", "outcome": "inactive"},
      {"smiles": "CC1(C)C(=O)NC(=O)NC1=O", "outcome": "inactive"},
      {"smiles": "CC(=O)/C=C/c1ccccc1", "outcome": "inactive"},
      {"smiles": "c1ccc(P(c2ccccc2)c2ccccc2)cc1", "AC50": "6.89 µM (active)"},
      {"smiles": "CCOC(=O)COc1ccc(Cl)cc1Cl", "outcome": "inactive"},
      {"smiles": "CCN(CC)C(=S)S", "AC50": "3.68 µM (active)"},
      {"smiles": "N#Cc1cccc(C#N)c1", "outcome": "inactive"},
      {"smiles": "O=C1Nc2ccc(Cl)cc2C(c2ccccc2)=NC1O", "note": "(configuration not stated)", "outcome": "inactive"},
      {"smiles": "N#CC(c1ccccc1)c1ccccc1", "AC50": "4.59 µM (active)"}
    ]}
  ]
}
